Laboratory results reported in article PMC5540273 (PLoS ONE, 2017).

What was measured:
Conditions in all cases: concentration: 1 μM,replicates: in singlicate; n = 1
[1] = system: TYK2(JH2domain-pseudokinase)
[2] = system: TYRO3
[3] = system: ULK1
[4] = system: ULK2
[5] = system: ULK3
[6] = system: T1, VEGFR2
T1 construct: gene KDR

[7] = system: T2, VPS34
T2 construct: gene PIK3C3

[8] = system: VRK2
[9] = system: WEE1
[10] = system: WEE2
[11] = system: WNK1
[12] = system: WNK2
[13] = system: WNK3
[14] = system: WNK4
[15] = system: T3, YANK1
T3 construct: gene STK32A

[16] = system: T4, YANK2
T4 construct: gene STK32B

[17] = system: T5, YANK3
T5 construct: gene STK32C

[18] = system: T6, YES
T6 construct: gene YES1

[19] = system: T7, YSK1
T7 construct: gene STK25

[20] = system: T8, YSK4
T8 construct: gene MAP3K19
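Note: KINOMEscan kinase panel screen.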

| SMILES | %Inh [1] | %Inh [2] | %Inh [3] | %Inh [4] | %Inh [5] | %Inh [6] | %Inh [7] | %Inh [8] | %Inh [9] | %Inh [10] | %Inh [11] | %Inh [12] | %Inh [13] | %Inh [14] | %Inh [15] | %Inh [16] | %Inh [17] | %Inh [18] | %Inh [19] | %Inh [20] |
| --- | --- | --- | --- | --- | --- | --- | --- | --- | --- | --- | --- | --- | --- | --- | --- | --- | --- | --- | --- | --- |
| Cc1ccn2nc(-c3ccc(F)cc3)c(-c3ccncc3)c2c1.Cl [GW457859] | 25% | 0% | 0% | 0% | 0% | 19% | 51% | 0% | 7% | 0% | 0% | 5% | 30% | 55% | 91.9% | 13% | 0% | 5% | 15% | 0% |
| COc1cc2ncn(-c3cc(OCC4CCCCC4)c(C(N)=O)s3)c2cc1OC [GSK204559] | 15% | 0% | 9% | 0% | 25% | 4% | 20% | 0% | 0% | 25% | 0% | 0% | 0% | 0% | 0% | 8% | 6% | 4% | 24% | 35% |
| CSc1nccc(-c2c(-c3ccc(F)cc3)ncn2CCCN2CCOCC2)n1.Cl [SB-217146] | 22% | 0% | 12% | 36% | 14% | 7% | 16% | 30% | 0% | 1% | 21% | 0% | 0% | 0% | 0% | 0% | 0% | 0% | 0% | 25% |
| Cn1ccc2ncnc(Oc3ccc(NC(=O)Nc4cncc(C(F)(F)F)c4)c(Cl)c3)c21 | 0% | 0% | 0% | 0% | 99.9% | 98.5% | 0% | 0% | 0% | 7% | 0% | 0% | 0% | 0% | 0% | 2% | 25% | 0% | 0% | 17% |
| COc1ccc(Nc2nccc(N3CCC(NC(=O)c4cccc(C#N)c4)C3)n2)cc1 (centres unmarked) [GSK1379730] | 18% | 0% | 0% | 0% | 10% | 0% | 46% | 0% | 0% | 6% | 2% | 5% | 18% | 0% | 0% | 0% | 0% | 15% | 0% | 0% |
| FC(F)(F)c1cc(Br)cc(Nc2nccc(-c3cnn4ncccc34)n2)c1 [GW810578] | 89% | 0% | 21% | 20% | 12% | 40% | 64% | 4% | 5% | 70% | 14% | 25% | 0% | 0% | 0% | 0% | 25% | 0% | 0% | 64% |
| CC(C)S(=O)(=O)N1CCN(Cc2ccc3c(c2)nc(NC(=O)c2ccsc2)n3C[C@H](O)c2ccccc2)CC1 [GW635815] | 8% | 31% | 82% | 60% | 92.1% | 3% | 18% | 11% | 29% | 6% | 3% | 0% | 18% | 0% | 1% | 0% | 5% | 86% | 0% | 90.6% |
| Cn1ccc2ncnc(Oc3ccc(NC(=O)Nc4cc(C(C)(C)C)on4)c(Cl)c3)c21 | 26% | 28% | 8% | 11% | 16% | 97.5% | 16% | 19% | 0% | 23% | 0% | 20% | 0% | 0% | 0% | 5% | 0% | 3% | 0% | 99.5% |
| Cc1nnc(-c2ccc3occ(-c4ccc(S(C)=O)cc4)c3n2)o1 (centres unmarked) | 0% | 0% | 0% | 0% | 0% | 0% | 17% | 0% | 0% | 21% | 0% | 0% | 0% | 0% | 0% | 0% | 16% | 0% | 7% | 0% |
| Cc1ccc(CC(=O)N2CCc3cc(-c4cn(C)c5ncnc(N)c45)ccc32)cc1 [GSK2634758] | 17% | 0% | 11% | 35% | 6% | 0% | 0% | 19% | 0% | 0% | 12% | 0% | 53% | 17% | 15% | 0% | 10% | 25% | 26% | 50% |
| NC(=O)c1ccc(-c2cc3ncnc(SCC(=O)O)c3s2)cc1 | 42% | 0% | 0% | 0% | 11% | 0% | 0% | 0% | 0% | 0% | 0% | 0% | 0% | 0% | 0% | 0% | 0% | 0% | 0% | 63% |
| COC(=O)c1cccc(NC(=O)NC2CCN(c3ccnc(Nc4cc(OC)c(OC)c(OC)c4)n3)C2)c1 (centres unmarked) [GSK1379767] | 18% | 0% | 0% | 0% | 58% | 15% | 0% | 25% | 8% | 0% | 0% | 24% | 49% | 39% | 12% | 0% | 0% | 0% | 16% | 0% |
| COc1cc2c(Nc3ccc(NC(=O)c4ccccc4)cc3)ncnc2cc1OCCCN1CCOCC1 [GSK301329] | 0% | 13% | 7% | 0% | 13% | 6% | 2% | 0% | 19% | 9% | 1% | 31% | 12% | 0% | 14% | 0% | 10% | 46% | 6% | 12% |
| Cc1n[nH]c2cc(Nc3ccnc(Nc4cccc(CN5CCOCC5)c4)n3)ccc12 [GW682569] | 99.2% | 0% | 1% | 0% | 55% | 45% | 18% | 27% | 10% | 0% | 8% | 19% | 21% | 32% | 9% | 0% | 3% | 22% | 10% | 90% |
| O=C(Nc1n[nH]c2cc(-c3ccco3)ccc12)C1CC1 [SB-737447] | 0% | 0% | 11% | 0% | 20% | 6% | 16% | 0% | 0% | 2% | 0% | 0% | 0% | 0% | 0% | 0% | 0% | 0% | 0% | 96.2% |
| CS(=O)(=O)c1cccc(CNc2nc(Nc3ccc4c(c3)[C@@H]3C[C@@H]4CNC3=O)ncc2C(F)(F)F)c1 | 0% | 0% | 89% | 77% | 99.9% | 98.1% | 0% | 37% | 2% | 30% | 0% | 0% | 0% | 0% | 0% | 0% | 0% | 0% | 0% | 98.5% |
| CN1CCN(CCNc2nc3cc(Oc4ccc(NC(=O)Nc5cc(C(F)(F)F)ccc5F)cc4)ccc3[nH]2)CC1.Cl.Cl [GW768504] | 0% | 0% | 0% | 0% | 0% | 58% | 17% | 0% | 8% | 2% | 0% | 0% | 0% | 0% | 0% | 0% | 4% | 0% | 9% | 10% |
| O=C(Nc1ccccc1)c1cccc(Oc2ccc3nccn3n2)c1 | 18% | 29% | 0% | 0% | 0% |  | 6% | 0% | 0% | 0% | 4% | 3% | 8% | 36% | 0% | 0% | 0% | 0% | 0% | 12% |
| C[C@@H](Oc1cc(-n2cnc3cc(-c4ccncc4)ccc32)sc1C(N)=O)c1ccccc1Cl [GSK479719] | 46% | 15% | 32% | 3% | 18% | 40% | 32% | 0% | 1% | 0% | 32% | 76% | 90.2% | 2% | 7% | 0% | 26% | 44% | 0% | 97.5% |
| CN1CCN(CCCNc2nccc(-c3c(-c4ccc(F)cc4)nn4cc(C(N)=O)ccc34)n2)CC1 [GW622475] | 40% | 0% | 8% | 0% | 0% | 9% | 19% | 0% | 2% | 0% | 9% | 8% | 20% | 14% | 20% | 17% | 16% | 24% | 22% | 14% |
| NC(=O)Nc1sc(-c2ccc(F)cc2)cc1C(N)=O [GW789449] | 100% | 16% | 32% | 40% | 55% | 19% | 22% | 0% | 30% | 11% | 0% | 0% | 2% | 0% | 4% | 0% | 0% | 0% | 0% | 82% |
